Data: PubChem BioAssay (NCATS)
Values joined by “and” are separate entries in the source; they are usually repeats but may differ in a detail not shown here. Identical values can stand only once. A number with no mark means an inactive call. Inconclusive results are not listed. A call without a number means that no potency is given here. Active and inactive are the calls of the source. Unless noted, calls come from the whole dose curve; as a rule, active = well fitted inhibition curve with a large enough effect; inconclusive = small, poorly fitted or top-dose-only effect; inactive = flat fitted curve, though single readings scatter.

Tests used:
[1] = target: Ubiquitin carboxyl-terminal hydrolase 1 (Homo sapiens) (UniProt O94782); assay: Inhibitors of USP1/UAF1: Pilot qHTS (AID 504865); conditions: purified USP1/UAF1, Ub-rhodamine cleavage fluorescence; series mostly up to 54.9 µM; note: nearly all actives have a fitted effect of over 35% in size; note: potency is the fitted concentration of half-maximal effect
Method in brief: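 USP1/UAF1 complex (1nM) preincubated with compound 15 min at room temperature, then Ub-Rho substrate (150nM final) added. Fluorescence read kinetically at 480/540 nm, 6 reads every 60 seconds. Buffer: 50mM HEPES pH 7.8, 0.5mM EDTA, 0.1 mg/ml BSA, 1mM TCEP, 0.01% Tween-20.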

AS120 = assay: qHTS profiling for inhibitors of Plasmodium falciparum proliferation (AID 504749); note: nearly all actives have a fitted effect of over 60% in size; note: potency is the fitted concentration of half-maximal effect; conditions: P. falciparum in erythrocytes, SYBR Green DNA, 72 h; series mostly up to 28.7 µM
Method in brief: (§1)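 Three-day growth assay of blood-stage parasites in erythrocytes (0.3% parasitemia, 2.5% hematocrit) at 37 C, 5% CO2, quantified by SYBR Green DNA staining after overnight detergent lysis.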

C2A = assay: as above; conditions: P. falciparum in erythrocytes, SYBR Green DNA, 72 h; series mostly up to 28.7 µM
Method in brief: as §1

CP191 = assay: as above; conditions: P. falciparum in erythrocytes, SYBR Green DNA, 72 h; series mostly up to 28.7 µM
Method in brief: as §1

CP192 = assay: as above; conditions: P. falciparum in erythrocytes, SYBR Green DNA, 72 h; series mostly up to 28.7 µM
Method in brief: as §1

CP237 = assay: as above; conditions: P. falciparum in erythrocytes, SYBR Green DNA, 72 h; series mostly up to 28.7 µM
Method in brief: as §1

CP247 = assay: as above; conditions: P. falciparum in erythrocytes, SYBR Green DNA, 72 h; series mostly up to 28.7 µM
Method in brief: as §1

CP256 = assay: as above; conditions: P. falciparum in erythrocytes, SYBR Green DNA, 72 h; series mostly up to 28.7 µM
Method in brief: as §1

CP260 = assay: as above; conditions: P. falciparum in erythrocytes, SYBR Green DNA, 72 h; series mostly up to 28.7 µM
Method in brief: as §1

CP265 = assay: as above; conditions: P. falciparum in erythrocytes, SYBR Green DNA, 72 h; series mostly up to 28.7 µM
Method in brief: as §1

CP266 = assay: as above; conditions: P. falciparum in erythrocytes, SYBR Green DNA, 72 h; series mostly up to 28.7 µM
Method in brief: as §1

CP269 = assay: as above; conditions: P. falciparum in erythrocytes, SYBR Green DNA, 72 h; series mostly up to 28.7 µM
Method in brief: as §1

CP291 = assay: as above; conditions: P. falciparum in erythrocytes, SYBR Green DNA, 72 h; series mostly up to 28.7 µM
Method in brief: as §1

CP335 = assay: as above; conditions: P. falciparum in erythrocytes, SYBR Green DNA, 72 h; series mostly up to 28.7 µM
Method in brief: as §1

DFO2036 = assay: as above; conditions: P. falciparum in erythrocytes, SYBR Green DNA, 72 h; series mostly up to 28.7 µM
Method in brief: as §1

Dd2 = assay: as above; conditions: P. falciparum in erythrocytes, SYBR Green DNA, 72 h; series mostly up to 28.7 µM
Method in brief: as §1

PC15 = assay: as above; conditions: P. falciparum in erythrocytes, SYBR Green DNA, 72 h; series mostly up to 28.7 µM
Method in brief: as §1

SC27B = assay: as above; conditions: P. falciparum in erythrocytes, SYBR Green DNA, 72 h; series mostly up to 28.7 µM
Method in brief: as §1

[2] = target: Tumor necrosis factor (Homo sapiens) (UniProt P01375); assay: qHTS assay to identify small molecules that stimulate Tumor Necrosis Factor-alpha (TNF-alpha) secretion (AID 651757; active = well fitted curve in the direction sought with a large enough effect in the signal ratio; the % refers to the signal ratio); conditions: Human cells, HTRF 665/615 ratio; series mostly up to 92.2 µM
Method in brief: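 THP-1 cells were exposed to compounds for 17 hrs at 37 C, after which secreted TNF-alpha was measured by homogeneous HTRF (TR-FRET) using cryptate- and XL665-labeled anti-TNF-alpha antibodies, read after 3 hr at room temperature.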

[3] = target: Nuclear receptor subfamily 1 group I member 2 (Rattus norvegicus) (UniProt Q9R1A7); assay: qHTS assay for small molecule activators of the rat pregnane X receptor (rPXR) signaling pathway (AID 651751; call rule not given here); conditions: rPXR reporter cells, luciferase (One-Glo), 24 h
Chain of Nuclear receptor subfamily 1 group I member 2 (Rattus norvegicus) (Q9R1A7 whole entry, looked up): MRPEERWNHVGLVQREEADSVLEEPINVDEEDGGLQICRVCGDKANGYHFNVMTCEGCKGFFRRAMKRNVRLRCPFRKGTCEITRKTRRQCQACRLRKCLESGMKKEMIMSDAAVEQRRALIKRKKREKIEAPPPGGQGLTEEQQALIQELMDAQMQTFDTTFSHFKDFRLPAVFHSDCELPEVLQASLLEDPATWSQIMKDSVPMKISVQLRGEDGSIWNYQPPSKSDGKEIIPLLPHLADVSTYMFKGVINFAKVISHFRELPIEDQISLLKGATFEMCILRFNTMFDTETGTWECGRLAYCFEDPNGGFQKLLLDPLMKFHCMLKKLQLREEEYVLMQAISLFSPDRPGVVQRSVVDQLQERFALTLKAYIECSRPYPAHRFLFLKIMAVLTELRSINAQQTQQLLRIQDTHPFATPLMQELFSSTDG

Chain of Ubiquitin carboxyl-terminal hydrolase 1 (Homo sapiens) (O94782 whole entry, looked up): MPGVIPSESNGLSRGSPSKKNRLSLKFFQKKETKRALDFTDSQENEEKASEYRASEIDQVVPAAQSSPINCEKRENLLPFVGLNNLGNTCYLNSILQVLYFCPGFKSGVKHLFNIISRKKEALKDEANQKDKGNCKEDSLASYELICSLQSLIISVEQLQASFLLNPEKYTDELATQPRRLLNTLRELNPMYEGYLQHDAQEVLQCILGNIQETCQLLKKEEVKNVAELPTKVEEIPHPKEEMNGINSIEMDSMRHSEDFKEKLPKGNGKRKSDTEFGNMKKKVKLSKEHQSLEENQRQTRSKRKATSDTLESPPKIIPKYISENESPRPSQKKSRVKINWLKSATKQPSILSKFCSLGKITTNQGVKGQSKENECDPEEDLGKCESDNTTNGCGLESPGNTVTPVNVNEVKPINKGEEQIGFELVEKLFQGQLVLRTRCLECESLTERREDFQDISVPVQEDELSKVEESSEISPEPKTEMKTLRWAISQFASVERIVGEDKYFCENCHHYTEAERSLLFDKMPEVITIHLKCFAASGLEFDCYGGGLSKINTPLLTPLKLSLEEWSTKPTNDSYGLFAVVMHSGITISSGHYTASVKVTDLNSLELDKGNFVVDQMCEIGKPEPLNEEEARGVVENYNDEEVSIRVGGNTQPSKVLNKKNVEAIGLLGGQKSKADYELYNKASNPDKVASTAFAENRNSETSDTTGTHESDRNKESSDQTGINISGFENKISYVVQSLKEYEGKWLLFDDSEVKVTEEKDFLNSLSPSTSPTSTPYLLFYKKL
Chain of Tumor necrosis factor (Homo sapiens) (P01375 whole entry, looked up): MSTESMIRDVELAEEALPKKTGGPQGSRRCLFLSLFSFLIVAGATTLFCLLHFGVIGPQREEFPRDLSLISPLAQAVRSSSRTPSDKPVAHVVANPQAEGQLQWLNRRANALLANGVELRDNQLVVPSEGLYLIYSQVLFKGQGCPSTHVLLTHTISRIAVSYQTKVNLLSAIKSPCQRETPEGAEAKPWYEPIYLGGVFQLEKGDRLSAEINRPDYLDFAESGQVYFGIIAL

## CCN1/C(=C/C=C/C=C/c2sc3ccccc3[n+]2CC)Sc2ccccc21
[1]
  Potency: 22.4 µM (active)
AS120
  Potency: 5.01 µM (active)
C2A
  Potency: 3.55 µM (active)
CP191
  Potency: 3.55 µM (active)
CP192
  Potency: 5.36 µM (active)
CP237
  Potency: 1.58 µM (active)
CP247
  Potency: 4.47 µM (active)
CP256
  Potency: 4.47 µM (active)
CP260
  Potency: 0.631 µM (active)
CP265
  Potency: 5.01 µM (active)
CP266
  Potency: 9.53 µM (active)
CP269
  Potency: 15.1 µM (active)
CP291
  Potency: 13.5 µM (active)
CP335
  Potency: 1.07 µM (active)
DFO2036
  Potency: 3.55 µM (active)
Dd2
  Potency: 2.24 µM (active)
PC15
  Potency: 4.47 µM (active)
SC27B
  Potency: 6.31 µM (active)

## O[C@@H]([C@H](O)[C@@H](O)CBr)[C@@H](O)CBr
[2]
  outcome: inactive
[3]
  max response: 0.919%

## CCC(=O)O[C@@H](OP(=O)(CCCCc1ccccc1)CC(=O)N1C[C@H](C2CCCCC2)C[C@H]1C(=O)O)C(C)C (stereo partly specified)
[1]
  Potency: inactive
AS120
  Potency: inactive
C2A
  Potency: inactive
CP191
  Potency: inactive
CP192
  Potency: inactive
CP237
  Potency: inactive
CP247
  Potency: inactive
CP256
  Potency: inactive
CP260
  Potency: inactive
CP265
  Potency: inactive
CP266
  Potency: inactive
CP269
  Potency: inactive
CP291
  Potency: inactive
CP335
  Potency: inactive
DFO2036
  Potency: inactive
Dd2
  Potency: inactive
PC15
  Potency: inactive
SC27B
  Potency: inactive

## CC1CCC(C(C)C)C(OC(=O)c2ccccc2O)C1 (stereo unspecified)
[1]
  Potency: inactive
AS120
  Potency: inactive
C2A
  Potency: inactive
CP191
  Potency: inactive
CP192
  Potency: inactive
CP237
  Potency: inactive
CP247
  Potency: inactive
CP256
  Potency: inactive
CP260
  Potency: inactive
CP265
  Potency: inactive
CP266
  Potency: inactive
CP269
  Potency: inactive
CP291
  Potency: inactive
CP335
  Potency: inactive
DFO2036
  Potency: inactive
Dd2
  Potency: inactive
PC15
  Potency: inactive
SC27B
  Potency: inactive

## O=NCc1ccc([N+](=O)[O-])o1
[1]
  Potency: inactive
C2A
  Potency: inactive
CP191
  Potency: inactive
CP192
  Potency: inactive
CP237
  Potency: inactive
CP256
  Potency: inactive
CP260
  Potency: inactive
CP265
  Potency: inactive
CP266
  Potency: inactive
CP291
  Potency: inactive
CP335
  Potency: inactive
DFO2036
  Potency: inactive
Dd2
  Potency: inactive
PC15
  Potency: inactive
SC27B
  Potency: inactive

## Cc1cccc(O)c1
[3]
  max response: -3.23% and 0.598%

## CO/N=C(/C(=O)N[C@@H]1C(=O)N2C(C(=O)O)=CCS[C@H]12)c1csc(N)n1
AS120
  Potency: inactive
C2A
  Potency: inactive
CP191
  Potency: inactive
CP192
  Potency: inactive
CP237
  Potency: inactive
CP247
  Potency: inactive
CP256
  Potency: inactive
CP260
  Potency: inactive
CP265
  Potency: inactive
CP266
  Potency: inactive
CP269
  Potency: inactive
CP291
  Potency: inactive
CP335
  Potency: inactive
DFO2036
  Potency: inactive
Dd2
  Potency: inactive
PC15
  Potency: inactive
SC27B
  Potency: inactive

## O=S(=O)(O)c1ccccc1
[2]
  outcome: inactive
[3]
  max response: 2.35%

## O=C1CCc2ccccc2O1
[2]
  outcome: inactive
[3]
  max response: 3.11%

## Cc1cc(CC(C)CC(C)(C)C)n(O)c(=O)c1 (stereo unspecified)
AS120
  Potency: 2.51 µM (active)
C2A
  Potency: 2.51 µM (active)
CP191
  Potency: 1.12 µM (active)
CP192
  Potency: 2.39 µM (active)
CP237
  Potency: 2.82 µM (active)
CP247
  Potency: 2.24 µM (active)
CP256
  Potency: 1.26 µM (active)
CP260
  Potency: 3.16 µM (active)
CP265
  Potency: 2.82 µM (active)
CP266
  Potency: 3.79 µM (active)
CP269
  Potency: 3.38 µM (active)
CP291
  Potency: 1.9 µM (active)
CP335
  Potency: 1.69 µM (active)
DFO2036
  Potency: 1.78 µM (active)
Dd2
  Potency: 7.94 µM (active)
PC15
  Potency: 5.01 µM (active)
SC27B
  Potency: 2.82 µM (active)

## COc1cc(/C=C/C(=O)N2CCC=CC2=O)cc(OC)c1OC
[1]
  Potency: inactive
